KB-V1 MDR tox: KB-V1 MDR subline cytotoxicity; KB-V1 MDR cells viability, CellTiter-Glo, 72 h; 3.4% of 400,000 active; AID 1347076; Potency, µM (highest dose often 46.1 µM), most hits filed as cytotoxic; note: % is set by controls: 0 for no effect and ±100 for the full control effect; nearly all actives have a fitted effect of over 60% in size
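In this primary screen, KB-V1 cells overexpressing P-gp are incubated with library compounds (lowest to highest concentration) for 72 h at 37 degrees C before a luminescent ATP viability read.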
KB-3-1 tox: kills parental KB-3-1 adenocarcinoma cells; Potency, µM (series often up to 46.1 µM), most hits filed as cytotoxic; KB-3-1 viability, CellTiter-Glo ATP luminescence, 72 h; 1.4% of 400,000 active; note: % is set by controls: 0 for no effect and ±100 for the full control effect; nearly all actives have a fitted effect of over 60% in size
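Here the drug-naive KB-3-1 line serves as comparator for MDR sub-line selectivity; cells received compound titrations, 72 h at 37 °C, then CellTiter-Glo readout.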
SW480 rereplic: DNA re-replication induction in SW480 cells. SW480 DNA re-replication, Hoechst DNA content imaging, 48 h. Potency, µM (doses to about 46.1 µM), without a hit: top-dose re-replication activation, hits mostly activators. AID 624297. 1.8% of 340,000 active; note: % of control where 0% means no effect; nearly all actives have a fitted effect of over 55% in size
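SW480 cells exposed to compounds for 48 hr at 37 C, 5% CO2, then Hoechst-stained 40 min. Nuclear DNA content imaged by fluorescence scanning (405 nm excitation, 500-530 nm emission); re-replication scored as increased high-intensity nuclei.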
HT1080 IDH1KD tx: toxicity to HT-1080 IDH1 knockdown cells (counter line); HT-1080 IDH1 knockdown viability, ATP luminescence, 48 h; 2% of 360,000 active; Potency, µM (highest dose often 46.1 µM), inactives show at the highest dose activity, negative = toxicity, usual class: cytotoxic; AID 686971;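 note: 0% = DMSO wells and -100% = cell-free medium wells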
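Using the IDH1-knockdown HT-1080 line run in the same batch and compound series as the NT line, viability after 48 h at 37 °C was determined by CellTiter-Glo luminescence and expressed as % activity.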
MCF10A rerep: induces DNA re-replication in MCF 10a normal breast cells; 2.9% of 350,000 active; Potency, µM (titrated, usually from 46.1 µM), for the others: at the highest dose activity, positive = re-replication, hits mostly activators; MCF 10A DNA re-replication, Hoechst nuclear intensity, 48 h; note: % of control where 0% means no effect; nearly all actives have a fitted effect of over 50% in size
HT1080-NT tox: kills 2HG-producing HT-1080-NT fibrosarcoma cells | HT-1080-NT fibrosarcoma viability, CellTiter-Glo ATP luminescence, 48 h | Potency, µM (doses to about 46.1 µM), without a hit: at the top dose activity, negative = less viability, usual class: cytotoxic | 1.6% of 360,000 active | AID 686970;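 note: NT is the 2HG producing partner of a matched IDH1 knockdown line; 0% = DMSO-treated cells and -100% = media-only wells without cells; nearly all actives have a fitted effect of over 55% in size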
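Compounds were tested in concentration-response format on HT-1080-NT cells for 48 hours at 37 degrees C. Cell viability came from CellTiter-Glo luminescence; curves were classified by r2, response magnitude and activity.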
Starred values were filed as active, the others as inactive; [ ] = another dose, or the depositor's remark. In the library only some 7.9% were active in any assay of this set; here they are far more common. Calls come from the whole dose curve; as a rule, active = well fitted curve in the direction sought with a large enough effect; inconclusive = small, poorly fitted or top-dose-only effect, or another doubt; inactive = no such curve, though single readings can be large; an effect the other way counts as inactive or inconclusive. Potency is the fitted concentration of half-maximal effect.

`COc1cc2c(cc1OC)CN(C(=O)c1ccc(Cl)c(S(=O)(=O)N3CCCC3)c1)CC2` gave KB-V1 MDR tox 21µM*, KB-3-1 tox inactive, SW480 rereplic -12%, HT1080 IDH1KD tx 0%, MCF10A rerep inconclusive and HT1080-NT tox -8%.
`O=C(CCC(=O)Nc1cccnc1)Nc1cccnc1` gave KB-V1 MDR tox inactive, KB-3-1 tox inactive, SW480 rereplic 0%, HT1080 IDH1KD tx 11%, MCF10A rerep 2% and HT1080-NT tox 3%.
Screening O=C(c1ccc(S(=O)(=O)c2ccccc2Cl)c([N+](=O)[O-])c1)N1CCN(Cc2ccccc2)CC1 returned KB-V1 MDR tox 2.3µM*, KB-3-1 tox inconclusive, SW480 rereplic 21µM*, HT1080 IDH1KD tx inconclusive, MCF10A rerep inconclusive and HT1080-NT tox -2%.
Screening CNC(=O)c1ccc(CN(C)C(=O)/C=C/c2ccc(S(=O)(=O)N3CCCCCC3)cc2)cc1 returned KB-V1 MDR tox inactive, KB-3-1 tox inactive, HT1080 IDH1KD tx -17% and HT1080-NT tox -7%.
`CC(C)(C)c1ccc(C(=O)N2CCN(CCNC(=O)C(=O)NCc3ccccc3)CC2)cc1` gave KB-V1 MDR tox 7.3µM*, KB-3-1 tox inactive, SW480 rereplic -3%, HT1080 IDH1KD tx 2%, MCF10A rerep -1% and HT1080-NT tox 8%.
`O=C(CCl)Nc1cccc(S(=O)(=O)NC2=NCCCCC2)c1` gave KB-V1 MDR tox inconclusive, KB-3-1 tox inconclusive, SW480 rereplic 25%, HT1080 IDH1KD tx inconclusive, MCF10A rerep inconclusive and HT1080-NT tox 3.7µM*.
Screening O=S(=O)(Nc1cccc2[nH]ncc12)c1cccs1 returned KB-V1 MDR tox inactive, KB-3-1 tox inactive, SW480 rereplic -12%, HT1080 IDH1KD tx 0%, MCF10A rerep -6% and HT1080-NT tox 0%.
For Cc1ccc(C(=O)NNC(=O)CSc2nnc3c(n2)[nH]c2ccc(C)cc23)cc1 the results were KB-V1 MDR tox inactive, KB-3-1 tox inactive, SW480 rereplic 2%, HT1080 IDH1KD tx 18%, MCF10A rerep -5% and HT1080-NT tox -1%.
For CCOc1ccc(-c2nnn(CC#N)n2)cc1OC the results were KB-V1 MDR tox inactive, KB-3-1 tox inconclusive, SW480 rereplic inconclusive, HT1080 IDH1KD tx inconclusive, MCF10A rerep 10µM* and HT1080-NT tox inconclusive.
O=S(=O)(NCC1CCCO1)c1ccccc1F (stereo not given) was read as KB-V1 MDR tox inactive, KB-3-1 tox inactive, SW480 rereplic -7%, HT1080 IDH1KD tx 11%, MCF10A rerep -7% and HT1080-NT tox 12%.
`COc1cc(-c2nc3cc(C)ccn3c2NC2CCCCC2)ccc1-c1ccc(C(C)=O)cc1` gave KB-V1 MDR tox inactive, KB-3-1 tox inactive, SW480 rereplic inconclusive, HT1080 IDH1KD tx inconclusive, MCF10A rerep inconclusive and HT1080-NT tox -20%.
For CN(C)c1ccc(C(=O)NCC(c2cccs2)N2CCOCC2)cc1 (stereo not given) the results were KB-V1 MDR tox inactive, KB-3-1 tox inactive, SW480 rereplic -2%, HT1080 IDH1KD tx 3%, MCF10A rerep 3% and HT1080-NT tox 5%.
COc1ccc(OC)c2c(C)ccnc12 was read as KB-V1 MDR tox inactive and KB-3-1 tox inactive.
Screening NS(=O)(=O)c1ccc(N2N=C(c3ccccc3)CC2c2ccc(F)cc2)cc1 (stereo not given) returned KB-V1 MDR tox inconclusive, KB-3-1 tox inactive, SW480 rereplic 21µM*, HT1080 IDH1KD tx -20%, MCF10A rerep 21µM* and HT1080-NT tox -4%.
Screening COc1ccc(C(CCNCc2ccc(OC(C)C)cc2)C(C)C)cc1 (stereo not given) returned KB-V1 MDR tox 15µM*, KB-3-1 tox inactive, SW480 rereplic 19%, HT1080 IDH1KD tx inconclusive, MCF10A rerep -12% and HT1080-NT tox inconclusive.
For N#Cc1nc(Nc2cc(F)cc(F)c2)c2ncn(CCCO)c2n1 the results were KB-V1 MDR tox inactive and KB-3-1 tox inconclusive.
For O=C(CC1Sc2ccccc2NC1=O)OC(C(=O)NCCc1ccccc1)c1cccnc1 (stereo not given) the results were KB-V1 MDR tox inconclusive, KB-3-1 tox inactive, SW480 rereplic -25%, HT1080 IDH1KD tx 0%, MCF10A rerep 0% and HT1080-NT tox 0%.
For Cc1nc2c(o1)C(=O)c1ccccc1C2=Nc1ccccc1 the results were KB-V1 MDR tox 3.3µM*, KB-3-1 tox 4.6µM*, SW480 rereplic 4.1µM*, HT1080 IDH1KD tx 2.9µM*, MCF10A rerep 6.5µM* and HT1080-NT tox 5.8µM*.
For O=C1N(c2ccccc2)C[C@@H]2C[C@@H](c3cccs3)N3CCC[C@@]123 the results were KB-V1 MDR tox inactive, KB-3-1 tox inactive, SW480 rereplic 21%, HT1080 IDH1KD tx -3%, MCF10A rerep 5.8µM* and HT1080-NT tox 5%.
`COc1cccc(Nc2nc(C(N)Cc3ccccc3)cs2)n1` (stereo not given) gave KB-V1 MDR tox inconclusive, KB-3-1 tox inconclusive, HT1080 IDH1KD tx 12µM* and HT1080-NT tox 29µM*.
For N#Cc1c(NC(=O)CSc2nnc(-c3ccccc3)o2)sc2c1CCCC2 the results were KB-V1 MDR tox inactive, KB-3-1 tox inactive, SW480 rereplic 9%, HT1080 IDH1KD tx -3%, MCF10A rerep 5.8µM* and HT1080-NT tox -7%.
Screening CCCCC(=O)Nc1ccc(C(=O)N(CC)c2ccccc2C)cc1 returned KB-V1 MDR tox 15µM*, KB-3-1 tox inactive, SW480 rereplic inconclusive, HT1080 IDH1KD tx inconclusive, MCF10A rerep 20%[9.22 µM] and HT1080-NT tox inconclusive.
For COc1ccccc1CNC(=S)Nc1ccc(F)cc1 the results were KB-V1 MDR tox inactive, KB-3-1 tox inactive, SW480 rereplic -1%, HT1080 IDH1KD tx 6%, MCF10A rerep 3% and HT1080-NT tox 7%.
`CC1CCCC(C)N1CC(O)COC1CCC(C(C)(C)C)CC1` (stereo not given) gave KB-V1 MDR tox inactive, KB-3-1 tox inactive, SW480 rereplic inconclusive, HT1080 IDH1KD tx -28%, MCF10A rerep inconclusive and HT1080-NT tox -17%.
For CC1=C(C(=O)Nc2ccc(CC(=O)NCc3ccc(OC(C)C)cc3)cc2)SCCO1 the results were KB-V1 MDR tox inconclusive, KB-3-1 tox 0.37µM*, SW480 rereplic inconclusive, HT1080 IDH1KD tx inconclusive, MCF10A rerep 0.33µM* and HT1080-NT tox inconclusive.
